Screening data deposited in PubChem BioAssay by National Center for Advancing Translational Sciences (NCATS).
HT1080NT lethal: kills 2HG-producing HT-1080-NT fibrosarcoma cells; AID 686970; hit rate 1.6% among 360,000; HT-1080-NT fibrosarcoma viability, CellTiter-Glo ATP luminescence, 48 h; Potency, µM (series often up to 46.1 µM), inactives show at the highest dose activity, negative = less viability, actives largely listed as cytotoxic;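 note: NT is the 2HG producing partner of a matched IDH1 knockdown line; 0% = DMSO-treated cells and -100% = media-only wells without cells; nearly all actives have a fitted effect of over 55% in size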
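Compounds were tested in concentration-response format on HT-1080-NT cells for 48 hours at 37 degrees C. Cell viability came from CellTiter-Glo luminescence; curves were classified by r2, response magnitude and activity.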
HT1080 IDH1KD tx: HT-1080 IDH1 knockdown cell toxicity (counter line) | HT-1080 IDH1 knockdown viability, ATP luminescence, 48 h | Potency, µM (doses to about 46.1 µM), for the others: top-dose activity, negative = toxicity, actives largely listed as cytotoxic | hit rate 2% among 360,000 | AID 686971;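 note: 0% = DMSO wells and -100% = cell-free medium wells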
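Assay cells: HT-1080 with IDH1 knockdown, 750 per well, RPMI/5% FBS. Exposure: 48 h at 37 °C following 2 h pre-incubation. Read: CellTiter-Glo luminescence; fitted concentration-response, curve class assigned.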
MCF10A rerep: inducers of DNA re-replication in MCF 10A breast cells | MCF 10A DNA re-replication, Hoechst nuclear intensity, 48 h | Potency, µM (titrated, usually from 46.1 µM), inactives show at the highest dose activity, positive = re-replication, actives largely listed as activators | hit rate 2.9% among 350,000 | AID 624296; note: % of control where 0% means no effect; nearly all actives have a fitted effect of over 50% in size
SW480 rereplic: inducers of DNA re-replication in SW480 colon cancer cells; SW480 DNA re-replication, Hoechst DNA content imaging, 48 h; Potency, µM (series often up to 46.1 µM), for the others: top-dose re-replication activation, actives largely listed as activators; hit rate 1.8% among 340,000; AID 624297; note: % of control where 0% means no effect; nearly all actives have a fitted effect of over 55% in size
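Hoechst fluorescence of nuclei (405 nm excitation, 500-530 nm emission) measured by plate-scanning imager after 48 hr compound exposure at 37 C; re-replication scored as increased number of nuclei with elevated intensity.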
KB-3-1 tox: KB-3-1 parental cell cytotoxicity; hit rate 1.4% among 400,000; Potency, µM (titrated, usually from 46.1 µM), most hits filed as cytotoxic; AID 1347075; KB-3-1 viability, CellTiter-Glo ATP luminescence, 72 h; note: % is set by controls: 0 for no effect and ±100 for the full control effect; nearly all actives have a fitted effect of over 60% in size
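Parental KB-3-1 viability, qHTS format: 72 h compound exposure, 37 °C; CellTiter-Glo; media-only wells and DMSO plates as controls; concentration-effect fits on corrected data.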
KB-V1 MDR tox: KB-V1 MDR subline cytotoxicity; Potency, µM (top dose mostly 46.1 µM), actives largely listed as cytotoxic; KB-V1 MDR cells viability, CellTiter-Glo, 72 h; hit rate 3.4% among 400,000; AID 1347076; note: % is set by controls: 0 for no effect and ±100 for the full control effect; nearly all actives have a fitted effect of over 60% in size
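KB-V1 MDR subline cells in DMEM (phenol-red free, 10% FBS) exposed to compounds in qHTS concentration series for 72 h at 37 degrees C. Viability read by CellTiter-Glo luminescence; concentration-effect curves fitted after normalization and correction.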
Active calls of the source: *; i = inactive; ? = inconclusive; · = no result shown; ! = not active in a repeat; [ ] = dose if it differs, or a comment. This is a sample that favours compounds with a hit; in the whole collection about 7.9% have one here. Calls come from the whole dose curve; as a rule, active = well fitted curve in the direction sought with a large enough effect; inconclusive = small, poorly fitted or top-dose-only effect, or another doubt; inactive = no such curve, though single readings can be large; an effect the other way counts as inactive or inconclusive. Potency is the fitted concentration of half-maximal effect.

SMILES | HT1080NT lethal | HT1080 IDH1KD tx | MCF10A rerep | SW480 rereplic | KB-3-1 tox | KB-V1 MDR tox
O=C(COc1ccccc1C(=O)NCC1CCCO1)Nc1ccc(Cl)cc1Cl (stereo unspecified) | 5% | -18% | 3% | 3% | i | ?
O=C(NCc1ccccc1)/C(NC(=O)c1ccccc1)=C(/Sc1ccccn1)c1ccccc1 | -3% | -28% | 4% | -2% | i | i
COc1ccc(/C=N/NC(=O)c2nc(-c3ccccc3)cc(-c3ccccc3)n2)cc1O | ? | ? | 40% | 5% | ? | 16µM*
Cc1ccc(-n2ncc3c(NCCc4ccccc4)ncnc32)cc1Cl | · | · | · | · | i | i
COc1cc(-c2cnc3c(NC=O)cc(-c4ccsc4)cn23)cc(OC)c1OC | ? | ? | · | · | 0.82µM* | 1.3µM*
O=S(=O)(Cc1ccccc1)N1CCC(c2nc(-c3cccs3)no2)CC1 | 4% | 6% | 2% | -9% | i | 21µM*
Cc1nnc(SCC(=O)N(CC(C)C)c2c(N)n(Cc3ccccc3)c(=O)[nH]c2=O)n1N | 3% | 4% | 2% | 1.3µM* | i | ?
COc1ccccc1-n1nnnc1SCC(=O)Nc1ccccn1 | 6% | 7% | 10% | 0% | i | 16µM*
O=c1c2sccc2n(Cc2ccc(F)cc2)c(=O)n1-c1ccc(F)cc1 | 3% | 13% | -64% | 0% | i | ?
Cc1ccc(-n2c(C)cc(/C=c3/sc4nc5ccccc5n4c3=O)c2C)cc1 | -6% | -6% | 9.2µM* | 1%[9.22 µM] | i | i
O=[N+]([O-])c1ccccc1-c1ccc(/C=N/n2cnnc2)o1 | 5% | -21% | -6% | -1% | i | ?
O=C(O)c1ccc(CNC(=O)c2ccc(S(=O)(=O)N3CCCC3)cc2)cc1 | 1% | 14% | · | · | i | i
CCCC(=O)NC(c1ccc(OC)cc1)c1ccc2cccnc2c1O (stereo unspecified) | -28% | ? | ? | -6% | ? | 7.3µM*
Cc1ccc(NC(=S)NCC2CCN(C(C)c3ccccc3)C2)cc1 (stereo unspecified) | -28% | -3% | 5% | 0% | i | i
COc1ccc(OCc2cccc(C(=O)O)c2)cc1 | ? | ? | -2% | -3% | ? | 18µM*
O=C(C[n+]1cc(-c2ccc(Cl)cc2)n2c1CCCCC2)c1ccccc1 | -7% | -14% | ? | -6%[9.22 µM] | ? | i
CCCCn1c(NC(C)=O)c(C#N)c2nc3ccccc3nc21 | -4% | -6% | ? | 16% | i | i
COc1ccc(C(=O)Nc2ccc(NC(=O)c3cccs3)cc2)cc1[N+](=O)[O-] | -3% | 8% | -2% | 13% | ? | i
O=C(Nc1ccc(OCC(F)(F)C(F)F)c(C(F)(F)F)c1)c1ccccc1 | ? | ? | ? | -4% | i | ?
CC(C)CCNC(=O)c1cccc(S(=O)(=O)N2CCc3ccccc32)c1 | -4% | -26% | 15% | 15% | i | i
CN(CC(=O)Nc1ccc(Cl)cc1)c1ccc(S(=O)(=O)N2CCCCC2)cc1[N+](=O)[O-] | -23% | ? | -5% | -4% | ? | 16µM*
O=C(C[C@H]1CC[C@H](NC(=O)C2CCOCC2)[C@@H](CO)O1)NCc1ccncc1 | 21% | 20% | · | · | i | i
CCOC(=O)c1cc2c(ccn2C)n1CC(=O)N(C)C | 20% | 5% | 0.65µM* | -9% | i | ?
CCOC(=O)c1cccc(NC(=O)[C@@H](c2ccccc2)N2Cc3ccccc3C2=O)c1 | · | · | · | · | i | i
O=C(c1cccnc1)N1CCCc2ccccc21 | 9% | 0% | 9% | -10% | i | i
SMILES | HT1080NT lethal | HT1080 IDH1KD tx | MCF10A rerep | SW480 rereplic | KB-3-1 tox | KB-V1 MDR tox
Cc1nn(Cc2ccccc2Cl)c2sc(C(=O)OC3CCCC3=O)cc12 (stereo unspecified) | -29% | -28% | 1% | -4% | i | 6.5µM*
Cc1c(Cl)c([N+](=O)[O-])nn1CCCC(=O)Nc1cccc(Cl)c1Cl | 2% | 7% | 2% | -7% | i | 16µM*
Fc1ccc(N2CCN(c3ncnc4c3nnn4Cc3ccccc3Cl)CC2)cc1 | 5% | 10% | ? | -2%[9.22 µM] | ? | i
CCOC(=O)c1sc(=S)n(C)c1NC(=O)c1ccc(F)cc1 | -4% | -5% | -1% | 0% | i | i
COCCOC(=O)C1=C(C)Nc2ncnn2C1c1ccccc1 (stereo unspecified) | ? | -1% | 0% | -3% | i | i
Cc1ccc(NC(=O)CSc2nnc3scc(-c4ccccc4)n23)cc1 | · | · | · | · | i | i
COc1ccc(NC(=O)c2sc3nc4n(c(=O)c3c2C)CCC4)cc1Cl | · | · | · | · | i | i
O=C(c1ccc(F)cc1)N1CCC(C(=O)N2CCN(S(=O)(=O)c3cccc(F)c3)CC2)CC1 | 2% | -1% | 3% | ? | i | i
CC(OC(=O)/C=C/c1ccc2ccccc2n1)C(=O)N(C)c1ccccc1 (stereo unspecified) | 9% | 13% | -1% | 2% | ? | ?
Cc1ccc(Cn2c(C(C)Nc3nc(-c4ccc(Cl)c([N+](=O)[O-])c4)cs3)nc3cc(C(F)(F)F)ccc32)cc1 (stereo unspecified) | -4% | -4% | -31% | 0.92µM* | i | i
Cc1ccc(NC2=C(Cl)C(=O)c3ccccc3C2=O)cc1 | 3% | -6% | 7.3µM* | 4.1µM* | ? | i
Cc1cc(NS(=O)(=O)c2ccc(NC(=S)NC(=O)c3ccc(C(C)(C)C)cc3)cc2)no1 | -5% | 3% | 23% | -10% | i | 23µM*
O=C(N[C@@H](Cc1ccccc1)C(=O)NC1CCCCC1)c1ccco1 | -1% | 0% | 15% | 0% | i | 13µM*
COc1ccc(CNC(=O)CNC(C)c2ccc(F)cc2)cc1 (stereo unspecified) | -2% | 5% | -16% | 0% | i | i
O=C(C1CCCN(S(=O)(=O)c2ccccc2)C1)N1CCCCCC1 (stereo unspecified) | 0% | -1% | 29% | 0.52µM*! | i | i
C(=N\n1cnnc1)/c1ccc2c(c1)OCO2 | ? | 10% | 10% | -2% | i | i
Cc1ccc(NC(=O)Cn2nnc(C(=O)NCc3cccs3)c2N)cc1 | ? | ? | 430%[0.0737 µM] | -5% | i | i
